# Measurements taken from paper PMC7826789 (International Journal of Molecular Sciences, 2021).
# Experiments:
# Conditions in all cases: Compound Concentration (nM):1000
# [1] = tested on: RET(V804M)
# [2] = tested on: RET
# [3] = tested on: RIOK1
# [4] = tested on: RIOK2
# [5] = tested on: RIOK3
# [6] = tested on: RIPK1
# [7] = tested on: RIPK2
# [8] = tested on: RIPK4
# [9] = tested on: T1, RIPK5
# T1 construct: gene DSTYK
# [10] = tested on: ROCK1
# 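Also: KINOMEscan scanMAX binding as percent activity remaining versus control; lower means stronger binding.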
Compound,Percent Control [1] [%],Percent Control [2] [%],Percent Control [3] [%],Percent Control [4] [%],Percent Control [5] [%],Percent Control [6] [%],Percent Control [7] [%],Percent Control [8] [%],Percent Control [9] [%],Percent Control [10] [%]
COc1cc(C=NNc2ncnc3c2cnn3-c2ccccc2)ccc1O [GW513184X],100,44,32,45,16,96,50,9.1,90,97
CCS(=O)(=O)c1ccc(OC)c(Nc2ncc(-c3cccc(F)c3)o2)c1 [GW621970X],100,67,94,71,100,85,57,100,100,96
NS(=O)(=O)c1ccc(N/N=C2\C(=O)Nc3ccc(Cl)cc32)cc1 [GW280670X],100,100,74,100,89,100,100,100,100,100
CC(C)COC(=O)c1ccc2c(c1)/C(=C/Nc1ccc(S(N)(=O)=O)cc1)C(=O)N2 [GW416981X],26,100,21,100,15,100,100,100,48,36
NS(=O)(=O)c1ccc(N/N=C2\C(=O)Nc3ccc(C(=O)NCCc4c[nH]cn4)cc32)cc1 [GW300660X],100,100,74,100,78,100,100,80,59,67
NS(=O)(=O)c1ccc(Nc2ncc(-c3ccccc3)o2)cc1 [GW572399X],100,100,73,100,89,100,100,100,94,85
COC(=O)Nc1nc2ccc(Oc3ccc(NC(=O)Nc4cc(C(F)(F)F)ccc4F)cc3)cc2s1.Cl [GW693917A],0.5,0.1,62,100,54,45,25,76,100,79
O=C1Nc2ccc(C(=O)c3ccco3)cc2C1=Cc1cc(Cl)c(O)c(Cl)c1 [GW406108X],28,96,46,73,30,100,75,91,54,77
Cl.c1ccc(Cc2nc3ccc(Nc4ncnc5ccccc45)cc3[nH]2)cc1 [GR269666A],100,100,100,88,100,100,67,98,98,100
COc1cc(C)c(N(C)C(=O)CN(C)C)cc1Nc1nc(Nc2cccc(F)c2C(N)=O)c2cc[nH]c2n1 [GSK2219385],71,87,73,74,74,95,100,74,88,100
COc1ccc(COc2ccc(Cc3cnc(N)nc3N)cc2OC)cc1 [GW632580X],100,100,56,100,65,95,98,84,97,100
COc1cc2ncnc(Nc3ccc4c(cnn4Cc4ccccc4)c3)c2cc1OC.Cl [GW282449A],100,75,97,88,100,100,27,100,71,94
COc1ccc2cc(-c3c(-c4ccncc4)nc(-c4ccc(S(C)(=O)=O)cc4C)n3C)ccc2c1 [SB-633825],97,72,22,92,78,34,81,61,75,78
COc1cc(/C=N/Nc2ncnc3[nH]ncc23)ccc1O [GW578748X],77,5.9,47,8.9,46,100,100,6.9,75,63
COc1cc2ncn(-c3cc(O[C@H](C)c4ccccc4Cl)c(C(N)=O)s3)c2cc1OC [GSK237701A],77,54,26,100,19,61,100,87,84,69
CCc1ccc(Oc2nccc(-c3c(-c4ccc(F)cc4)ncn3C3CCNCC3)n2)cc1 [SB-242719],100,100,57,97,72,100,59,100,82,100
COc1ccc2[nH]c3c4[nH]c5ccc(OC)cc5c4c4c(c3c2c1)C(=O)NC4=O [GW296115X],21,41,58,89,100,90,60,83,27,72
C[C@@H](Oc1cc(-n2cnc3ccc(OC4CCN(C)CC4)cc32)sc1C(N)=O)c1ccccc1Cl [GSK579289A],84,99,13,91,34,89,87,33,93,87
CC1=C(C(=O)Nc2ccc3[nH]ncc3c2)C(c2ccc3ccccc3c2)CC(=O)N1 (stereo not drawn) [GSK270822A],66,28,74,100,88,97,90,68,96,
CN(C)CCNC(=O)Nc1ccc(N(C)c2ccnc(Nc3ccc(CS(C)(=O)=O)cc3)n2)cc1.Cl [GW830900A],86,60,9.5,90,17,99,94,60,32,9.4

Compound,Percent Control [1] [%],Percent Control [2] [%],Percent Control [3] [%],Percent Control [4] [%],Percent Control [5] [%],Percent Control [6] [%],Percent Control [7] [%],Percent Control [8] [%],Percent Control [9] [%],Percent Control [10] [%]
Cl.O=S1CCN(Cc2ccc(-c3ccc4ncnc(Nc5ccc(OCc6ccccc6)c(F)c5)c4c3)o2)CC1 [GW576924A],100,100,93,83,100,100,43,92,87,100
Cl.O=C(O[C@H]1CN[C@H](C#Cc2cc3ncnc(Nc4ccc5c(cnn5Cc5ccccc5)c4)c3s2)C1)N1CCOCC1 [GSK200398A],100,100,100,100,100,100,16,84,100,96
CCS(=O)(=O)c1ccc(OC)c(Nc2ncc(-c3cccc(OC)c3)o2)c1 [GW580509X],75,55,100,82,98,100,88,90,91,100
COc1cc(N2CCN(C(C)C)CC2)ccc1Nc1nc(Nc2ccc(F)cc2C(=O)NC[C@@H](O)CO)c2cc[nH]c2n1 [GSK1392956A],88,85,66,27,79,76,100,84,25,87
CN(C)c1cc2c(Nc3ccc4c(cnn4Cc4ccccc4)c3)ncnc2cn1 [GW282974X],89,86,98,100,100,53,27,74,90,100
Nc1ncnc2occ(-c3ccc(NC(=O)Nc4cc(C(F)(F)F)ccc4F)cc3)c12 [GW770249X],0.1,0,56,100,44,26,100,100,80,84
COc1ccc2c(-c3ccnc(Nc4cccc(OC(F)(F)F)c4)n3)cnn2n1 [GW810372X],100,100,42,29,51,100,100,77,100,100
Cl.O=C(Nc1ccc(Oc2ccc3[nH]c(NC(=O)c4ccccc4)nc3c2)cc1)Nc1cc(C(F)(F)F)ccc1F [GW709042A],2.7,0.6,52,100,33,62,89,100,100,95
O=C(Nc1n[nH]c2nc(-c3ccc(O)cc3)c(Br)cc12)C1CC1 [SB-725317],96,100,55,82,56,100,100,90,100,100
CN1CCN(C(=O)c2ccc(NC(=O)Nc3ccc(N(C)c4ccnc(Nc5ccc(CS(C)(=O)=O)cc5)n4)cc3)cc2)CC1.Cl [GW830263A],0.5,0,2.2,21,0,100,94,57,5.4,17
Cc1cc(O)cc(C)c1/C=C/c1cncc(C(N)=O)c1 [GW435821X],100,100,99,100,93,100,21,100,93,100
C/C(Nc1ccc(S(N)(=O)=O)cc1)=C1/C(=O)Nc2ccccc21 [GW335962X],100,96,82,100,69,96,83,86,48,83
COc1cccc(-c2c[nH]c3c(N/N=C/c4ccncc4)ncnc23)c1 [GW814408X],100,85,49,76,66,100,41,13,100,79
CCn1c(-c2nonc2N)nc2c(C#CC(C)(C)O)nc(OCCNC)cc21.Cl [GSK949675],100,96,100,91,100,100,100,100,99,57
Cl.O=C(Nc1ccc(Oc2ccc3[nH]c(NC(=O)c4ccco4)nc3c2)cc1)Nc1cc(C(F)(F)F)ccc1F [GW683134A],0.4,0,64,98,40,21,48,100,100,73
NS(=O)(=O)c1ccc(N/N=C2\C(=O)Nc3ccc(-c4cnco4)cc32)cc1 [GW276655],92,82,27,69,51,76,84,87,68,8.8
COc1cccc(-n2ncc3c(N/N=C/c4ccncc4)ncnc32)c1 [GW784752X],87,97,79,75,94,89,38,3.9,100,74
COc1ccccc1-c1cc(/C=C2\C(=O)Nc3ncc(Br)cc32)cc(Br)c1O [GW442130X],100,100,100,17,100,100,100,100,100,96
NS(=O)(=O)c1ccc(N/N=C2\C(=O)Nc3ccc(C(=O)NCc4ccncc4)cc32)cc1 [GW300657X],84,92,62,77,63,89,100,72,47,64
CC1=C(C(=O)Nc2ccc3[nH]ncc3c2)C(c2ccc(Cl)c(Cl)c2)CC(=O)N1 (stereo not drawn) [GSK299115A],89,76,99,100,86,77,72,78,99,0
